# Laboratory results as given in PubChem BioAssay (NCI).
# Several values for one entry are separate records, joined by “and”; a condition that tells them apart may be missing. Equal values may be shown once. Compounds without any hit were thinned out: in the full panel of roughly 79,000, 15% have a hit. Where a structure was tested more than once in an assay, its records may differ in their call. Activity calls are given as the source filed them. Cut-off read from the data, not from the text of the source: active = growth inhibition above about 70%; inactive = the rest.
# How the values were obtained:
# [1] = NCI Yeast Anticancer Drug Screen. Data for the rad52 strain (AID 147);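 note: 0% = growth of vehicle-treated control cultures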; details: S. cerevisiae rad52 mutant growth inhibition, stronger effect = higher value
# Summary of the method: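 Read-out: growth inhibition versus vehicle-treated controls. Cells were a DNA repair-deficient yeast strain treated with compounds.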
# [2] = NCI Yeast Anticancer Drug Screen. Data for the wt1 strain (AID 149);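 note: 0% = growth of vehicle-treated wt1 cultures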; details: S. cerevisiae wt1 strain (SPY 50644) growth inhibition, stronger effect = higher value
# Summary of the method: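 Readout: yeast growth inhibition, normalised to vehicle controls, in the wt1 strain exposed to test compounds.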
# [3] = NCI Yeast Anticancer Drug Screen. Data for the rad50EPP+ strain (AID 151);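 note: 0% = growth of vehicle-treated control cultures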; details: S. cerevisiae rad50 mutant strain, stronger effect = higher value
# Summary of the method: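 Growth inhibition read against vehicle controls in rad50EPP+ yeast, a strain altered in DNA damage repair, after compound exposure.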
# [4] = NCI Yeast Anticancer Drug Screen. Data for the mgt1 strain (AID 153); details: S. cerevisiae mgt1 mutant growth inhibition, stronger effect = higher value
# Summary of the method: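 mgt1 yeast grown with test compound; read-out is growth inhibition versus vehicle-treated cultures.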
# [5] = NCI Yeast Anticancer Drug Screen. Data for the rad50 strain (AID 155);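 note: 0% = growth of vehicle-only cultures of the same strain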; details: S. cerevisiae rad50 strain growth inhibition, stronger effect = higher value
# Summary of the method: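 Compounds were tested on a yeast strain with an engineered DNA damage repair alteration; the reported value is growth inhibition normalised to vehicle treatment.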
# [6] = NCI Yeast Anticancer Drug Screen. Data for the mec2-1 strain (AID 157); details: S. cerevisiae mec2-1 strain, stronger effect = higher value
# Summary of the method: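 Yeast mec2-1 mutant treated with compound. Readout: growth inhibition vs vehicle controls.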
# [7] = NCI Yeast Anticancer Drug Screen. Data for the rad14 strain (AID 159);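 note: 0% = growth of vehicle-treated control cultures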; details: S. cerevisiae rad14 strain growth inhibition, stronger effect = higher value
# Summary of the method: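 Compound-treated yeast with a defined DNA-repair lesion; growth inhibition normalised to vehicle-treated cultures.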
# [8] = NCI Yeast Anticancer Drug Screen. Data for the sgs1 mgt1 strain (AID 161);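 note: 0% = growth of cultures given vehicle only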; details: S. cerevisiae sgs1 mgt1 strain, stronger effect = higher value
# Summary of the method: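 Genetically altered yeast, compound exposure, growth inhibition relative to vehicle.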
# [9] = NCI Yeast Anticancer Drug Screen. Data for the CLN2oe strain (AID 163);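 note: 0% = growth of vehicle-only control cultures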; details: S. cerevisiae CLN2oe strain, stronger effect = higher value
# Summary of the method: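 Read-out: yeast growth inhibition, expressed relative to vehicle-only controls. The strain bears an engineered cell-cycle alteration.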
# [10] = NCI Yeast Anticancer Drug Screen. Data for the cln2 rad14 strain (AID 165);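 note: 0% = growth equal to vehicle treated cultures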; details: S. cerevisiae cln2 rad14 strain, stronger effect = higher value
# Summary of the method: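 cln2 rad14 yeast strain; compound exposure; growth inhibition read vs vehicle controls.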
# [11] = NCI Yeast Anticancer Drug Screen. Data for the bub3 strain (AID 167); details: S. cerevisiae bub3 mutant strain, stronger effect = higher value
# Summary of the method: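 Growth of a checkpoint-deficient yeast mutant is measured after compound exposure. Values represent inhibition relative to vehicle.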
# [12] = NCI Yeast Anticancer Drug Screen. Data for the wt2 strain (AID 169);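 note: 0% = growth of vehicle-treated yeast cultures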; details: S. cerevisiae wt2 strain growth inhibition, stronger effect = higher value
# Summary of the method: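 Read-out: growth inhibition versus vehicle-treated control cultures after compound exposure of the yeast strain.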
# [13] = NCI Yeast Anticancer Drug Screen. Data for the mlh1 strain (AID 171);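 note: 0% = growth of vehicle-treated control cultures of the same strain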; details: S. cerevisiae mlh1 strain growth inhibition, stronger effect = higher value
# Summary of the method: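 Read-out: growth inhibition versus vehicle controls. Strain: engineered yeast with a defined DNA repair or cell cycle defect, compound-treated.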
# [14] = NCI Yeast Anticancer Drug Screen. Data for the sgs1 strain (AID 173);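 note: 0% = growth of vehicle-only control cultures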; details: S. cerevisiae sgs1 mutant, stronger effect = higher value
# Summary of the method: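 Read-out: yeast growth inhibition relative to vehicle controls, following compound exposure of a strain with a defined DNA repair/cell cycle alteration.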
# [15] = NCI Yeast Anticancer Drug Screen. Data for the mlh1 rad18 strain (AID 175); details: S. cerevisiae mlh1 rad18 strain growth inhibition, stronger effect = higher value
# Summary of the method: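 Yeast w/ defined DNA-repair lesions; compound exposure; growth vs vehicle controls → % inhibition.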
# [16] = NCI Yeast Anticancer Drug Screen. Data for the rad18 strain (AID 177); details: S. cerevisiae rad18 mutant growth inhibition, stronger effect = higher value
# Summary of the method: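 Readout: growth inhibition vs vehicle controls. Cells: genetically altered yeast strain, DNA repair defect.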
# [17] = at 5.0 µM (retest, dose inferred, filed as 0.5)
# [18] = at 50.0 µM (retest, dose inferred, filed as 5.0)
structure (smiles),measurement,setting,value
Nc1ncnc2c1ncn2C1OC(CO)CC1O (stereo not drawn),growth inhibition,[1]; at 1.2 µM,-20% (inactive)
same,growth inhibition,[1]; at 3.7 µM,-10% (inactive)
same,growth inhibition,[1]; at 11.0 µM,24% (inactive)
same,growth inhibition,[1]; at 33.0 µM,71% (active)
same,growth inhibition,[1]; at 100.0 µM,91% (active)
same,growth inhibition,[2]; at 1.2 µM,-25% (inactive)
same,growth inhibition,[2]; at 3.7 µM,-10% (inactive)
same,growth inhibition,[2]; at 11.0 µM,-4% (inactive)
same,growth inhibition,[2]; at 33.0 µM,54% (inactive)
same,growth inhibition,[2]; at 100.0 µM,87% (active)
same,growth inhibition,[3]; at 1.2 µM,-16% (inactive)
same,growth inhibition,[3]; at 3.7 µM,-12% (inactive)
same,growth inhibition,[3]; at 11.0 µM,-10% (inactive)
same,growth inhibition,[3]; at 33.0 µM,-25% (inactive)
same,growth inhibition,[3]; at 100.0 µM,0% (inactive)
same,growth inhibition,[4]; at 1.2 µM,-37% (inactive)
same,growth inhibition,[4]; at 3.7 µM,-3% (inactive)
same,growth inhibition,[4]; at 11.0 µM,10% (inactive)
same,growth inhibition,[4]; at 33.0 µM,62% (inactive)
same,growth inhibition,[4]; at 100.0 µM,89% (active)
same,growth inhibition,[5]; at 1.2 µM,-9% (inactive)
same,growth inhibition,[5]; at 3.7 µM,-3% (inactive)
same,growth inhibition,[5]; [17],63% (inactive) and 14% (inactive)
same,growth inhibition,[5]; at 11.0 µM,30% (inactive)
same,growth inhibition,[5]; at 33.0 µM,76% (active)
same,growth inhibition,[5]; [18],90% (active)
same,growth inhibition,[5]; at 50.0 µM,87.8% (active) and 6.15% (inactive) and 79.6% (active)
same,growth inhibition,[5]; at 100.0 µM,91% (active)
same,growth inhibition,[6]; at 1.2 µM,-7% (inactive)
same,growth inhibition,[6]; at 3.7 µM,-8% (inactive)
same,growth inhibition,[6]; [17],63% (inactive) and 17% (inactive)
same,growth inhibition,[6]; at 11.0 µM,7% (inactive)
same,growth inhibition,[6]; at 33.0 µM,72% (active)
same,growth inhibition,[6]; [18],92% (active) and 91% (active)
same,growth inhibition,[6]; at 50.0 µM,88% (active) and -5.4% (inactive) and 76.5% (active)
same,growth inhibition,[6]; at 100.0 µM,92% (active)
same,growth inhibition,[7]; at 1.2 µM,-15% (inactive)
same,growth inhibition,[7]; at 3.7 µM,-1% (inactive)
same,growth inhibition,[7]; at 11.0 µM,27% (inactive)
same,growth inhibition,[7]; at 33.0 µM,76% (active)
same,growth inhibition,[7]; at 100.0 µM,94% (active)
same,growth inhibition,[8]; [17],-20% (inactive) and 14% (inactive)
same,growth inhibition,[8]; [18],89% (active) and 90% (active)
same,growth inhibition,[8]; at 50.0 µM,87.5% (active) and 2.25% (inactive) and 72.8% (active)
same,growth inhibition,[9]; at 1.2 µM,17% (inactive)
same,growth inhibition,[9]; at 3.7 µM,9% (inactive)
same,growth inhibition,[9]; at 11.0 µM,27% (inactive)
same,growth inhibition,[9]; at 33.0 µM,47% (inactive)
same,growth inhibition,[9]; at 100.0 µM,85% (active)
same,growth inhibition,[10]; [17],10% (inactive) and 9% (inactive)
same,growth inhibition,[10]; [18],87% (active) and 68% (inactive)
same,growth inhibition,[10]; at 50.0 µM,81.8% (active) and -27.8% (inactive) and 59.8% (inactive)
same,growth inhibition,[11]; at 1.2 µM,-6% (inactive)
same,growth inhibition,[11]; at 3.7 µM,-2% (inactive)
same,growth inhibition,[11]; [17],34% (inactive) and 22% (inactive)
same,growth inhibition,[11]; at 11.0 µM,34% (inactive)
same,growth inhibition,[11]; at 33.0 µM,77% (active)
same,growth inhibition,[11]; [18],92% (active)
same,growth inhibition,[11]; at 50.0 µM,89.3% (active) and -3.15% (inactive) and 83% (active)
same,growth inhibition,[11]; at 100.0 µM,92% (active)
same,growth inhibition,[12]; at 1.2 µM,-7% (inactive)
same,growth inhibition,[12]; at 3.7 µM,-3% (inactive)
same,growth inhibition,[12]; at 11.0 µM,13% (inactive)
same,growth inhibition,[12]; at 33.0 µM,66% (inactive)
same,growth inhibition,[12]; at 100.0 µM,91% (active)
same,growth inhibition,[13]; at 1.2 µM,-22% (inactive)
same,growth inhibition,[13]; at 3.7 µM,-5% (inactive)
same,growth inhibition,[13]; at 11.0 µM,15% (inactive)
same,growth inhibition,[13]; at 33.0 µM,66% (inactive)
same,growth inhibition,[13]; at 100.0 µM,91% (active)
same,growth inhibition,[14]; at 1.2 µM,-14% (inactive)
same,growth inhibition,[14]; at 3.7 µM,2% (inactive)
same,growth inhibition,[14]; at 11.0 µM,25% (inactive)
same,growth inhibition,[14]; at 33.0 µM,72% (active)
same,growth inhibition,[14]; at 100.0 µM,90% (active)
same,growth inhibition,[15]; [17],39% (inactive) and 11% (inactive)
same,growth inhibition,[15]; [18],91% (active) and 92% (active)
same,growth inhibition,[15]; at 50.0 µM,89.5% (active) and 1.35% (inactive) and 82.9% (active)
same,growth inhibition,[16]; at 1.2 µM,4% (inactive)
same,growth inhibition,[16]; at 3.7 µM,4% (inactive)
same,growth inhibition,[16]; at 11.0 µM,52% (inactive)
same,growth inhibition,[16]; at 33.0 µM,82% (active)
same,growth inhibition,[16]; at 100.0 µM,92% (active)
